# Assay outcomes: PubChem BioAssay, National Center for Advancing Translational Sciences (NCATS)
# In the library only some 1.2% were active in any assay of this set; here they are far more common.
# PI4K2A inh: blocks human PI4K2A kinase activity | Q9BTU6 | purified PI4K2A, ADP-Glo luminescence, 1 h; stronger effect = lower value | activity change, negative = inhibition, % at 76.9 µM | 0.13% of 420,000 active; in the data active means activity change below about -50%; inconclusive means mostly about -30% to -49%
#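 ADP-Glo luminescence measured ADP generated by PI4K2A enzyme (4 ug/mL before mixing) with 1.2 mM PI substrate (pre-mix) and 300 microM ATP (pre-mix). Tris pH7.5 buffer with MgCl2, Triton X-100; 1 h reaction at ambient temperature.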
# Pin1 inh: inhibitors of human Pin1; Potency, µM (highest dose often 115 µM), most hits filed as inhibitors; Q13526; 0.009% of 390,000 active; Pin1 FP peptide displacement, HiFluor488, 10 min; active means well fitted inhibition curve with a large enough effect in the polarisation, with a control signal flat, not every such curve was filed as active; inconclusive means small, poorly fitted or top-dose-only effect, or effect the other way, or a change in a side signal; inactive means no such curve, though single readings can be large or run the other way; the % refers to the polarisation
# Target sequence (Q13526 whole entry, looked up): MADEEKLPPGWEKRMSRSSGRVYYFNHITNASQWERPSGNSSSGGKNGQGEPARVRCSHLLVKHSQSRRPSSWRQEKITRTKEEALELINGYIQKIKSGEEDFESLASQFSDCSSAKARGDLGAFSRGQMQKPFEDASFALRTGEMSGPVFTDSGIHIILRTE
# GCN5L2 inh: GCN5L2 (KAT2A) acetyltransferase inhibition; AID 504327; Q92830; 0.21% of 390,000 active; GCN5L2 HAT assay, ThioGlo1 CoA-SH fluorescence; Potency, µM (doses to about 58.9 µM), hits mostly inhibitors
#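 Preincubate 20nM GCN5L2 with compound 15 min, RT → add 50uM ThioGlo1 + 75uM H3(1-25) + 70uM acetyl-CoA → read fluorescence 0 and 20 min. Primary qHTS; fluorescent artifacts likely.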
# PI5P4Ka inh: inhibitors of human PI5P4K alpha; P48426; PI5P4Kalpha enzyme, ADP-Glo luminescence, 60 min; stronger effect = lower value; max response, %; 1.2% of 330,000 active; active means max response of -50% or lower; inconclusive means between -30% and -50%; inactive means -30% or higher; further: value at the top dose of about 77 µM
# Target sequence (P48426 whole entry, looked up): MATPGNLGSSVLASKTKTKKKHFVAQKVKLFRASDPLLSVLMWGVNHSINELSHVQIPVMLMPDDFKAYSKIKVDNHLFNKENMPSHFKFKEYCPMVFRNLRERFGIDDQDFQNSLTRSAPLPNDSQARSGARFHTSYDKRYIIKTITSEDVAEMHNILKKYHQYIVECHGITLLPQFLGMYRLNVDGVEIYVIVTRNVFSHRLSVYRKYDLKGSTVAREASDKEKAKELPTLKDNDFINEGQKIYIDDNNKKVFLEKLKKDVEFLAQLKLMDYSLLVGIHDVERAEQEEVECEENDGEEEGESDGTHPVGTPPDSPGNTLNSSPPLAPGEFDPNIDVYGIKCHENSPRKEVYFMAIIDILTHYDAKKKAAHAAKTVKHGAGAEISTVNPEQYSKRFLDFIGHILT
#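 Enzyme plus substrate dispensed, test compounds pinned in, then ATP (5 microM final) added. After 60 min at RT, ADP-Glo reagent 1 for 45 min and reagent 2 for 30 min preceded luminescence imaging.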
# RGS12 GoLoco inh: RGS12 GoLoco-Gai1 interaction inhibition; P63096; Gai1:RGS12 GoLoco peptide FP, rhodamine, 10 min; Potency, µM (highest dose often 61.6 µM), actives largely listed as inhibitors; 0.44% of 230,000 active; active means well fitted inhibition curve with a large enough effect, not every such curve was filed as active; inactive means no such curve, though single readings can be large or run the other way; further: nearly all actives have a fitted effect of over 30% in size
# PGK inhibitor: inhibitors of T. brucei phosphoglycerate kinase; P07378; 0.043% of 380,000 active; PGK/GAPDH coupled, Kinase-Glo luminescence, 60 min; Potency, µM (doses to about 57.5 µM), actives largely listed as inhibitors; further: nearly all actives have a fitted effect of over 60% in size
#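 Recombinant glycosomal PGK reaction used 1,3-bisphosphoglycerate generated in-well by GAPDH (100nM final) in 100mM TEA pH 7.6, 5mM MgCl2, 0.01% Tween-20. After 60 minutes at room temperature, ATP was read by Kinase-Glo Plus luminescence end-point.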
# A number is an active result; – = inactive; ? = inconclusive; · = no result shown. Unless noted, the call rests on the fitted dose curve; in most records, active means well fitted curve in the direction sought with a large enough effect; inconclusive means small, poorly fitted or top-dose-only effect, or another doubt; inactive means no such curve, though single readings can be large; an effect the other way counts as inactive or inconclusive.
SMILES,PI4K2A inh,Pin1 inh,GCN5L2 inh,PI5P4Ka inh,RGS12 GoLoco inh,PGK inhibitor
S=c1cnc2ccccc2[nH]1,–,–,–,-61,–,–
Cc1c(Cl)sn(-c2ccc(Cl)cc2)c1=O,–,–,10µM,-73,14µM,–
CC(C)CNC(=O)COC(=O)CCC(=O)c1ccc(F)cc1,–,–,–,–,–,–
O=S(c1cc(Cl)cc(Cl)c1O)c1cc(Cl)cc(Cl)c1O,–,·,?,-51,·,·
Cc1[nH]c2ccccc2c1C1=CC(=O)C=CC1=O,–,–,·,-97,·,–
CCn1cc(/C=C(\NC(=O)c2ccccc2Cl)C(=O)NCCCn2ccnc2)c2ccccc21,–,–,–,·,·,–
Cc1ccc(S(=O)(=O)N2[C@@H](c3ccc(C(C)(C)C)cc3)C(C(=O)O)=CC[C@H]2c2ccc(Cl)cc2)cc1,–,·,?,?,·,–
Cc1noc(C)c1-c1ccc2ncnc(NC3CCNCC3)c2c1,·,·,?,·,–,·
N#Cc1ccsc1NC(=O)CSc1ncn[nH]1,–,–,–,·,–,–
CCOC(=O)Cn1nnc(-c2ccc(S(C)(=O)=O)cc2)n1,–,–,–,·,–,–
NS(=O)(=O)c1ccc(N=Nc2ccc(=O)[nH]c2O)cc1,–,?,–,-80,–,?
C[C@H](CO)N1C[C@H](C)[C@H](CN(C)S(=O)(=O)c2cccs2)Oc2ncc(-c3cc4ccccc4o3)cc2C1=O,–,·,·,–,·,–
COc1ccc(F)cc1-c1cc(NC=O)c2ncc(-c3cccc(C(=O)N(C)C)c3)n2c1,–,·,·,-51,·,·
O=C(O)c1ccc(NC(=S)NC(=O)c2ccc(-c3ccccc3)cc2)cc1,–,–,–,-55,–,–
COc1ccc(-c2nnc(NC(=O)Cc3ccccc3)o2)cc1,–,–,–,–,·,–
Cn1cc(CNC(=O)C2CCC(=O)N(Cc3ccccc3F)C2)cn1 (stereo unspecified),–,–,–,–,·,–
COc1cccc(-n2c(SCc3cc(=O)oc4cc(O)c(O)cc34)nc3ccccc3c2=O)c1,–,?,?,-61,–,?
CC(=O)Nc1ccc(S(=O)(=O)NCCC(=O)OC(C)C(=O)c2ccc(C)cc2)cc1 (stereo unspecified),–,–,–,–,·,–
O=C(O)c1cccc(-n2sc3ccccc3c2=O)c1,–,–,1.3µM,-103,·,–
Cc1cc(C)n2c(SC/C(O)=C(\C#N)c3nc4ccccc4[nH]3)nnc2n1,–,?,–,-81,–,–
COc1ccccc1[C@@H]1C(c2cccc(Cl)c2)=NN(c2ccccc2)[C@H]1C(=O)N1CCOC1=O,–,–,20µM,–,–,–
Cc1ccc(NC(=S)NNC(=O)c2nn(C)cc2Cl)cc1,–,–,–,–,–,–
COc1ccccc1Nc1nc2nonc2nc1N1CCC(C)CC1,–,–,–,–,–,–
COc1ccc(CC(=O)Nc2sc3c(c2C(N)=O)CCCC3)cc1,–,–,–,–,·,–
Cc1ccc(N(C(=O)CNC(=O)c2ccco2)C(C(=O)NCC2CCCO2)c2ccccc2)cc1C (stereo unspecified),–,–,–,–,·,–
SMILES,PI4K2A inh,Pin1 inh,GCN5L2 inh,PI5P4Ka inh,RGS12 GoLoco inh,PGK inhibitor
O=C(NCCc1ccccc1)c1nnc(CS(=O)(=O)c2ccccc2)o1,–,–,4.47µM,–,·,–
Nc1nnnn1/N=C/c1ccc(F)cc1,–,–,?,–,·,–
O=C(COC(=O)c1ccc(O)cc1)Nc1cc(S(=O)(=O)N2CCOCC2)ccc1N1CCOCC1,–,–,·,–,·,–
Nc1nnnn1/N=C/c1ccccc1C(F)(F)F,–,–,–,-55.9,–,–
O=C1NN(c2ccccc2)C(=O)/C1=C\c1cccc(OC(=O)c2cccs2)c1,–,·,–,?,–,–
CSC(=Nc1ccc(Cl)cc1)N[n+]1ccccc1,–,–,–,–,7.1µM,–
O=C(NCc1ccccc1Cl)c1ccc2nnsc2c1,–,–,–,–,–,–
CN=c1sc(C(=O)Nc2cccc(Cl)c2)cc(=O)n1C,–,?,–,-62,–,–
S=c1[nH]nc(-c2cc(-c3ccccc3)n[nH]2)n1/N=C/C=C/c1ccco1,–,?,–,-96.0,–,–
S=c1[nH]nc(-c2ccco2)n1/N=C/C=C/c1ccco1,–,?,–,-68.7,–,–
N#Cc1ccsc1NC(=O)COC(=O)CCS(=O)(=O)c1ccccc1,–,–,–,-56,·,–
CCOC(=O)c1c(S(=O)(=O)N2CCC(C(=O)Nc3ccc(F)cc3F)CC2)c(C)n(C)c1C,–,–,–,·,·,–
Cc1c(C(=O)N2CCc3ccccc32)oc2ccccc12,–,–,–,–,–,–
O=C(NC(NC(=S)Nc1ccccc1C(=O)O)C(Cl)(Cl)Cl)c1ccco1 (stereo unspecified),–,–,–,–,–,–
CCCCCCSc1ccc([C@@H]2[C@@H]3C(=O)N(CC)C(=O)[C@@H]3[C@]3(C(=O)OC)CCCCN23)cc1,-52,–,–,–,·,–
S=c1[nH]cc(-c2ccccc2)n1-c1ccccc1,–,–,3.5µM,?,–,–
Oc1ccc(C(c2nnnn2C2CCCCC2)N2CCOCC2)cc1 (stereo unspecified),–,–,–,–,–,–
CC(=O)N1c2ccccc2[C@@H](C)[C@@H]1C,–,–,–,–,·,–
CS(=O)(=O)C1=NSC2=NC(=O)/C(=C\c3ccc(OC(=O)c4ccco4)c(Br)c3)C(=N)N21,–,–,–,-73,·,–
CCOC(=O)C1=C(C)N=c2s/c(=C\c3ccc(OCC(=O)O)cc3)c(=O)n2C1c1ccccc1 (stereo unspecified),–,–,–,?,·,?
O=C(N/N=C/c1cc(Cl)cc([N+](=O)[O-])c1O)NC12CC3CC(CC(C3)C1)C2,–,·,?,-69,–,11µM
O=[N+]([O-])c1ccc(C(=S)N2CCN(c3ccc(F)cc3)CC2)cc1,–,–,–,–,–,–
Cc1ccc(NC(=O)CN2C(=O)S/C(=C/c3ccc(-c4cc(C(=O)O)ccc4C)o3)C2=O)cc1C,–,?,–,·,–,20µM
[O-][n+]1ccccc1SSc1cccc[n+]1[O-],–,·,14µM,·,–,·
O=C(O)C1C2CCC(O2)C1C(=O)Nc1ccc(O)cc1 (stereo unspecified),–,–,–,–,16µM,–
COC(=O)c1sccc1NC(=O)Nc1ccc(OC)cc1,-57,–,–,?,·,?
CCOc1ccc(NC(=O)CCc2c(C)nc3c4c(C)cc(C)nc4nn3c2C)cc1,–,–,–,·,·,–
